By inhibition is commonly meant the change of the read-out against control, counted positive when it falls.

Some of the results follow. Active and inactive are the calls of the source.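 How the source made its calls: active means inhibition at or above 50% in each of two repeat confirmation tests; inconclusive means one repeat below 50% inhibition, the other above; inactive means both repeats at or below 50% inhibition.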

The target of this experiment is Serine/threonine-protein kinase PLK1 (Homo sapiens) (UniProt P53350). The experiment is described as follows: PLK1 kinase activity inhibitors, confirmation, biochemical, TR-FRET, duplicate runs (AID 744).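 Further: 0% = DMSO max control and 100% = H-89 kinase-blocked min control.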 The settings on record: recombinant PLK1 kinase, TR-FRET peptide phosphorylation; at 10 µM; stronger effect = higher value. For orientation: TR-FRET usually uses a lanthanide donor and a delayed reading to cut background.
Serine/threonine-protein kinase PLK1 (Homo sapiens), sequence (P53350 whole entry, looked up): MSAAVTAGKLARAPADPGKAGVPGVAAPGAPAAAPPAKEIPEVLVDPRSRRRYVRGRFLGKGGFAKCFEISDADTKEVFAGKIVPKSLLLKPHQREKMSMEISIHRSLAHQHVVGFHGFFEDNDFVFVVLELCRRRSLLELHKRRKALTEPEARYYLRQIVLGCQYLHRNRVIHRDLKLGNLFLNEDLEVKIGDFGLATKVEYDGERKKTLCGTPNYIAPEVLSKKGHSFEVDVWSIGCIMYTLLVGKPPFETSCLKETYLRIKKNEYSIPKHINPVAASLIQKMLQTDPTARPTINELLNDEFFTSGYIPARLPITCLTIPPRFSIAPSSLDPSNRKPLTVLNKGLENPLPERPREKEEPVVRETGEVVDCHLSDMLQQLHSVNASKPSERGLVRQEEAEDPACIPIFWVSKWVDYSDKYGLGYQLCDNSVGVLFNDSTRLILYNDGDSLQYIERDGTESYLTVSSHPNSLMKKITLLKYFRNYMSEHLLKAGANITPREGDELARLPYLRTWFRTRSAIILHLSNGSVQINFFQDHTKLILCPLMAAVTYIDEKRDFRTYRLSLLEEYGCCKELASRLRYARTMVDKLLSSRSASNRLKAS
Take `COc1ccc(-c2nc(CS(=O)CC(=O)NCc3cccnc3)c(C)o2)cc1OC` (stereo unspecified): the inhibition was -2.97% (inactive). In the case of `CC1CSc2nnc(CCc3ccccc3)n21` (stereo unspecified), the inhibition was -11.1% (inactive). The result for `CC1CN(c2cc(=O)n(Cc3ccc(F)cc3)c(=O)[nH]2)CC(C)O1` (stereo unspecified) reads -5.99% (inactive); that for `Cc1ccnc(N2C(=O)c3ccccc3C2Nc2ccc3c(c2)OCCO3)c1` (stereo unspecified), -3.64% (inactive); that for `C[N+]1(CCNC(=O)/C=N/O)CCCCC1`, -0.685% (inactive).

For `O=C(Nc1cccc(F)c1)c1ccc(S(=O)(=O)N2CCCC2)cc1`, the inhibition is -12.1% (inactive).

These data come from PubChem BioAssay AID744 (University of Pittsburgh Molecular Library Screening Center, 2007).
